Laboratory results taken from the supplement of paper PMC3334620.
Whole data set: some 33,000 sequences, median “E-score (-0.5 to 0.5)” near -0.021, cut for the highest 2% near 0.32. Many of the other results were omitted from the sample, so the highest values are more common in it than they were.

Target: T1, Zap1 (UniProt P47043)
T1 sequence: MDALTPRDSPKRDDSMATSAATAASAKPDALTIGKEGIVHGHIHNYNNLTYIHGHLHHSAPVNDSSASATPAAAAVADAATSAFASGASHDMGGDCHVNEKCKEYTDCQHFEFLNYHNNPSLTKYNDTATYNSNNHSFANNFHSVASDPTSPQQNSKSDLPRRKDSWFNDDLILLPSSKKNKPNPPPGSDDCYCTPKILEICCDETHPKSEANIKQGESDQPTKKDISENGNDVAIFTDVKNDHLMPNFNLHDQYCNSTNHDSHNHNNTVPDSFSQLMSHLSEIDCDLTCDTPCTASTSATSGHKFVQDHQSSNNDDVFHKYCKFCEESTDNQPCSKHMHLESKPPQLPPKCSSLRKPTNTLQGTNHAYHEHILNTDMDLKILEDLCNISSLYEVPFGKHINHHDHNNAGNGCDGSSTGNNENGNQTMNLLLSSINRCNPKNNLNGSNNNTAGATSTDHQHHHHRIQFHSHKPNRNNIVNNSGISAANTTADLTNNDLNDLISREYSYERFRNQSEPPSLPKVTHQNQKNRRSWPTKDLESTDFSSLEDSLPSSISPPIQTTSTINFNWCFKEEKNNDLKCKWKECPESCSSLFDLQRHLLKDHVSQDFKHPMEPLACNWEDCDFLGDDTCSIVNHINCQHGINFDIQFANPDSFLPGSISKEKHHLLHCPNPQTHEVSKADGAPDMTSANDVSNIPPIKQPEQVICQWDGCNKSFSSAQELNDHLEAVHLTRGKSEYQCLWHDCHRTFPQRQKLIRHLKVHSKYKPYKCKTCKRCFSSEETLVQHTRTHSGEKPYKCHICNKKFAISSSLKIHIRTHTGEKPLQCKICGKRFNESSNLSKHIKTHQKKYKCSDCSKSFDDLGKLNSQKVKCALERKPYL
Test: PBM E-score (8-mer binding enrichment) (E-score (-0.5 to 0.5)); higher = stronger / more preferred TF binding
Conditions: protein concentration: 200 nM; construct: GST-full length
Method: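 Universal 'all 10-mer' protein binding microarrays (Agilent AMADID 015681) probed with GST-tagged S. cerevisiae TFs (full-length or DBD) made by in vitro transcription/translation (PURExpress), about 100-200 nM. Bound TF was detected with fluorescent anti-GST. Each ungapped 8-mer (which stands for itself and its reverse complement) is scored by the PBM enrichment score (E-score), a modified Wilcoxon-Mann-Whitney statistic from -0.5 to +0.5, computed with the Universal PBM Analysis Suite. Scale: above 0.35 generally sequence-specific binding.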

Row | Sequence | PBM E-score
1 | ATGTGAAG | -0.00714
2 | ATAGTTGC | 0.135
3 | AGGTCAGA | 0.149
4 | ACCCTCAG | 0.325
5 | ACGGTGAA | -0.0282
6 | ACACGCTA | -0.194
7 | AGTGGTCA | 0.197
8 | CCTTAAGA | 0.155
9 | GTTAACCA | 0.338
10 | AGGGTCAA | 0.416
11 | GCGTTATA | 0.218
12 | ACCTGAAT | 0.136
13 | ATTGACTG | -0.136
14 | AAGATGCG | -0.058
15 | GCGGGTAA | 0.106
16 | AGTGACAC | -0.119
17 | CGCAACCA | 0.283
18 | TACCCTGA | 0.406
19 | AGGTTATC | 0.463
20 | CGTGGAGA | -0.239
21 | AGTAACTG | -0.154
22 | AACCGCAG | 0.126
23 | AACCCTTA | 0.457
24 | ATCTAACC | 0.226
25 | CCGTGACG | -0.0247
26 | ACCGTAAC | 0.331

Row | Sequence | PBM E-score
27 | AGCCAAGC | -0.307
28 | CCCCTGCG | -0.17
29 | GATTCTTA | 0.177
30 | TAGGTTGA | 0.101
31 | ACCCTAAA | 0.416
32 | AGGACATG | -0.0235
33 | GACCCTGC | 0.283
34 | GTGCTGAA | -0.117
35 | ATACCCTG | 0.306
36 | CCTAGGCC | -0.0276
37 | CTTACCAA | 0.0782
38 | ACGTCGTA | -0.287
39 | GGTAGCAA | 0.0702
40 | AAATAACC | 0.42
41 | TAAGCGCA | -0.0722
42 | CCCCACCA | 0.119
43 | GGGTAATA | 0.348
44 | ACGGTTAA | 0.258
45 | CATCTCTC | -0.0882
46 | AAACCCTA | 0.423
47 | GGGCTTAA | -0.0211
48 | TGCCCTAA | -0.171
49 | AGGTGGTC | 0.142
50 | GAAAGGTA | 0.363
51 | CCGGTAAC | 0.316
52 | GTGATTTA | 0.193

Row | Sequence | PBM E-score
53 | AAGGGCGC | 0.0237
54 | ATCGAACG | -0.183
55 | TCCCTTAA | 0.0619
56 | GGACAGCC | -0.0735
57 | AGTAATAT | 0.178
58 | AGGGTGAA | 0.0968
59 | CGTGGCCA | 0.0519
60 | CGGGTTGA | 0.24
61 | CTGAAGCC | -0.31
62 | GTATCCAA | 0.0926
63 | CAAGTGTA | -0.0404
64 | AGTTATTA | 0.106
65 | ACTACCCG | 0.261
66 | CCGGTACA | 0.149
67 | CACCTATA | 0.0311
68 | CGTAACTA | 0.0577
69 | GGTTATAC | 0.461
70 | CAAAAACC | 0.302
71 | CTGAAGTA | 0.0214
72 | CGAACCTA | 0.00467
73 | CACCCTTC | 0.135
74 | AGTAGTCA | -0.276
75 | AAGTTGAT | -0.14
76 | AGAACCCA | 0.19
77 | CGGAACCG | 0.169
78 | CAGTACTA | 0.164

Row | Sequence | PBM E-score
79 | ACCTTTAC | 0.307
80 | AGGAACAA | 0.00761
81 | CGGTCACA | 0.163
82 | AGAACCCT | 0.321
83 | CAACTAAG | -0.00117
84 | ACACTGGC | -0.0599
85 | AGGTCTGA | -0.0295
86 | CGGTATAA | 0.0772
87 | CGGTAACG | 0.0507
88 | CCCCCTAG | -0.343
89 | GCAGGTTA | 0.335
90 | AATGTCGT | -0.0154
91 | CTTACAAA | 0.0824
92 | TCACAGCA | 0.124
93 | CACTGGTC | -0.0725
94 | GTGATGTA | 0.013
95 | ACCTCAAA | 0.326
96 | ACTGCTAG | -0.269
97 | ATTGGTTC | 0.141
98 | GCTTTACA | -0.0896
99 | TACCATAA | 0.367
100 | CAACCCGC | 0.251
101 | GGGGTCAC | 0.428
102 | GATGGTTA | 0.392
103 | CCAAAAGG | 0.337
104 | CAACTAAC | 0.21

Row | Sequence | PBM E-score
105 | GGAACCCA | 0.171
106 | CCCCAGGA | -0.128
107 | ACCCCGAT | 0.197
108 | ATTTTCTA | 0.122
109 | ACTACCTC | 0.356
110 | AAAAAGGA | 0.15
111 | TAACCTCA | 0.418
112 | ATACCGCA | 0.0517
113 | TCCCCTAA | 0.0699
114 | AGTCATGA | 0.0992
115 | CCAGATGA | -0.0669
116 | CAGCAGAA | -0.0338
117 | CTAGCTCA | -0.147
118 | ATGGGCGG | -0.125
119 | ACGATGGA | 0.00241
120 | CTCGCTTA | -0.0929
121 | ACGAAGGA | -0.166
122 | TCACGCAA | 0.0552
123 | GTACCCAA | 0.234
124 | ATATGACG | -0.122
125 | ACCCCATA | 0.373
126 | CAGGTTAG | 0.212
127 | TCCGCGAA | 0.05
128 | GCAGCCCC | -0.0536
129 | ACCAGGGT | 0.358
130 | CGTACCTA | -0.117

Row | Sequence | PBM E-score
131 | GACTTGCA | -0.0829
132 | CCTTAGAA | 0.211
133 | CGTAGACC | -0.109
134 | CGACCCTA | 0.328
135 | CGTATCCA | -0.133
136 | AAGGTTGG | 0.281
137 | ACATAACC | 0.454
138 | AACCGCGC | 0.24
139 | GAAATAAC | 0.221
140 | ATGGTAGA | -0.00844
141 | GGGGTGAA | 0.0494
142 | CGCCTCAA | -0.107
143 | ACAGATCT | -0.0411
144 | TCCCTAGA | -0.0192
145 | ATGGCCAT | 0.332
146 | CCATAAAC | 0.0419
147 | CAAAGAGG | 0.0514
148 | TAGCCAGA | -0.00683
149 | ACCCACCA | 0.177
150 | GCAATGCC | -0.104
151 | CGTGGTCA | 0.195
152 | CACCATAA | 0.0248
153 | CGTCGAGC | -0.244
154 | GAGCGTGC | -0.173
155 | ACGCAAAA | -0.024
156 | AAAAGGTA | 0.405

Row | Sequence | PBM E-score
157 | GACTGTGA | -0.0753
158 | CAAAACCC | 0.349
159 | ACACCTAA | 0.0902
160 | TCCCTGCA | 0.0185
161 | CAGGTCAG | 0.0791
162 | CCGGGTAC | 0.348
163 | CCACTTTC | -0.101
164 | CGGGTAAC | 0.351
165 | GCTAAAAC | 0.0736
166 | CGTTCCCA | -0.125
167 | AAACCGGA | 0.00487
168 | ACGTGACC | 0.249
169 | CTTTCGCC | -0.179
170 | GAGTACCA | 0.247
171 | ACCGCGAA | 0.359
172 | ACTGCTAT | -0.0537
173 | AGGGTTGC | 0.46
174 | CCAGCACA | -0.00996
175 | GCAGATGC | -0.337
176 | ATCGCTCA | -0.0114
